What all share (design): scale not given: direction of the effect not stated beside the values
In test [1] the target is Protein translocase subunit SecA (Escherichia coli (strain K12)) (UniProt P10408). The experiment in a line: Assay to Identify E. coli SecA ATPase Inhibitors. Type of test: functional. To be noted: 30 µM.
Test [2] concerns the target T1, Ubiquitin-activating enzyme e1, putative (Leishmania donovani (strain BPK282A1)) (UniProt E9BSI1).
T1 sequence (whole entry): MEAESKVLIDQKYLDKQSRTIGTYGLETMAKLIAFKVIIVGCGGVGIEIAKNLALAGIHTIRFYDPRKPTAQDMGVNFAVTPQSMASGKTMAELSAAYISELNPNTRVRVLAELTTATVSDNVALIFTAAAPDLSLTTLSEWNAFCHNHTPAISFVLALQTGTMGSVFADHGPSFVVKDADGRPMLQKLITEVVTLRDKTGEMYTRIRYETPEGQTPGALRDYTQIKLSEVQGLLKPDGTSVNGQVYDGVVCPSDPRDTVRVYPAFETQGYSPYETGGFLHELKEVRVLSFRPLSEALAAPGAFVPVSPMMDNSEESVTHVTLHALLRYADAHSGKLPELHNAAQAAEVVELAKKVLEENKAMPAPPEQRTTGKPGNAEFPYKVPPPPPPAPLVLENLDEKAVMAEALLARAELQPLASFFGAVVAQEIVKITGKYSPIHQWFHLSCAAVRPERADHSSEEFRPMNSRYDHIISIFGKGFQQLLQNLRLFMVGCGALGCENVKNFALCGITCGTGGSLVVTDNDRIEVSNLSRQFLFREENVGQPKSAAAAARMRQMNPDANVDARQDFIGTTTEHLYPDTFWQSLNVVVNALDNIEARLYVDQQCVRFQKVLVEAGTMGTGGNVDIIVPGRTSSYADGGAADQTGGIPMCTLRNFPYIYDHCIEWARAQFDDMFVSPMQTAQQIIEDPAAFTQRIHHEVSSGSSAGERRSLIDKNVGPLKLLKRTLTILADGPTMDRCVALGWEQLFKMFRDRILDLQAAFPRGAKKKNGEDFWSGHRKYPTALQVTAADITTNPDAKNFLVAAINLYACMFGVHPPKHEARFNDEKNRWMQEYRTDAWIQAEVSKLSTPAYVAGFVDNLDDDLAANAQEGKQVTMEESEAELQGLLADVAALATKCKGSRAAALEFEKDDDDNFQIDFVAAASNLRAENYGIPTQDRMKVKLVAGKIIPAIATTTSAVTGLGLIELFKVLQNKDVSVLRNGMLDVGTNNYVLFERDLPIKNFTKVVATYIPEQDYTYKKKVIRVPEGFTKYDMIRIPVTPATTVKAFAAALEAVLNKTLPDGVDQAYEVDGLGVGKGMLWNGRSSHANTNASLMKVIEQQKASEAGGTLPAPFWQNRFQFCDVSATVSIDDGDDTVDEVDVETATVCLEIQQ
Description: Leishmania donovani Ubiquitin Activating Enzyme (LdE1). Type of test: functional. The conditions noted are these: 30 µM.

The target of test [3] is AMP-activated protein kinase, AMPK (Homo sapiens) (UniProt P54646+O43741+P54619+Q9UGJ0+Q9Y478+Q13131+Q9UGI9). Description: AMP-dependent Kinase enzyme assay. An in vitro enzyme assay that detects ADP turnover that is directly proportional to AMPK activity. This uses naive AMPK that is activated during the assay with MK-8722. Type of test: functional. The conditions noted are these: 30 µM.

For test [4], the target named is Sialic acid-binding Ig-like lectin 9 (Homo sapiens) (UniProt Q9Y336). The experiment in a line: Hs-Siglec9 ALPHAscreen SOP 20170721. The conditions noted are these: 10 µM. Background: In Alpha technology, singlet oxygen from a donor bead excites a nearby acceptor bead.
For another test, the system named is Trypanosoma cruzi. Description: Trypanosoma cruzi phosphomannomutase and mannose-1-phosphate guanylyltransferase assay. Type of test: functional. The conditions noted are these: 10 µM.
The target in test [5] is T2, Arginase-2, mitochondrial (Homo sapiens) (UniProt P78540).
T2 sequence (whole entry): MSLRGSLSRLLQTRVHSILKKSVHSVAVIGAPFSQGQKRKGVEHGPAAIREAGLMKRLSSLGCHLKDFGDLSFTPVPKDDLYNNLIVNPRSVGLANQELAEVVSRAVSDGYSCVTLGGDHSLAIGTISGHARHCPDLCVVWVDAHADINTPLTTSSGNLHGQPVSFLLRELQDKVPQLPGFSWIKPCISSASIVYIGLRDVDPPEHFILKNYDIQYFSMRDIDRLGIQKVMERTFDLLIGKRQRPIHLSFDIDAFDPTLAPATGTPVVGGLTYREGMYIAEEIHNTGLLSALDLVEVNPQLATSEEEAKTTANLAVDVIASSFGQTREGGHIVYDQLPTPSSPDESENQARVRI
Description: in vitro enzyme assay to detect the production of urea directly proportional to the activity of Arginase II. Note: in the data most compounds retested in dose-response had high values. To be noted: 33.3 µM. Type of test: functional.

Test [6] deals with T3, Proteasome subunit beta (Trypanosoma cruzi) (UniProt O96673).
T3 sequence (whole entry): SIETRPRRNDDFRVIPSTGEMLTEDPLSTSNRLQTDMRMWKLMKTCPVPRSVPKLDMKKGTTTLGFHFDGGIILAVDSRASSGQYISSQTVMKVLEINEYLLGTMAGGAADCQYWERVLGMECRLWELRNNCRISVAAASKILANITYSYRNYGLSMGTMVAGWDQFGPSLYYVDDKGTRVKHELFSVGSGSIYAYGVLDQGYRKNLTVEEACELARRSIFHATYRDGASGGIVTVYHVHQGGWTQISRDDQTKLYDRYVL
Description: Trypanosoma cruzi proteasome chymotrypsin-like activity (TcProtChymo) assay. Note: in the data most compounds retested in dose-response had high values. The conditions noted are these: 9.37 µM. Type of test: functional.

The next test is filed under the species Homo sapiens. The experiment in a line: To identify inhibition of the IFN signalling (Jak-Stat) pathway via expression of an eGFP reporter gene under the control of an IFN-stimulated response element (ISRE) containing MxA promoter. Type of test: functional. To be noted: 30 µM. (A reporter such as luciferase makes a cellular process visible.)
For test [7], the target named is T4, Tyrosyl-tRNA synthetase, putative (Trypanosoma cruzi (strain CL Brener)) (UniProt Q4DSP6).
T4 sequence (whole entry): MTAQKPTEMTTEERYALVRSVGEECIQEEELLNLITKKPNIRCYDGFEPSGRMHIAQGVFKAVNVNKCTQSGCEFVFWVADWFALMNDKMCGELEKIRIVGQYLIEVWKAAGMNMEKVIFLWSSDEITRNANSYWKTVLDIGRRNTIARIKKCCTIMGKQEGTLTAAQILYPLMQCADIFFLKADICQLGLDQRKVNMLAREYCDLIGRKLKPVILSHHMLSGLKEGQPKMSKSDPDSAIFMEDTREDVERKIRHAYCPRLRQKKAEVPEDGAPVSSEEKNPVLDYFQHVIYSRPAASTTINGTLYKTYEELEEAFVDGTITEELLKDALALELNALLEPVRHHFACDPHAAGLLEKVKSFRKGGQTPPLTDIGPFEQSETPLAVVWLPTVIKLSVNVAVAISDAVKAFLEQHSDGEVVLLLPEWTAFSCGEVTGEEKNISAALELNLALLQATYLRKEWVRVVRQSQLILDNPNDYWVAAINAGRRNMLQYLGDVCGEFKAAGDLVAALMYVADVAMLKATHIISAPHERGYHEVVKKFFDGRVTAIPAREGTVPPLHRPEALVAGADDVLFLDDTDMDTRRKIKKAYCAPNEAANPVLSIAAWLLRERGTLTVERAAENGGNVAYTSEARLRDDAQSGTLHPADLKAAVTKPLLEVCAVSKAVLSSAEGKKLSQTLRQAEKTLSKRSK
Description: Trypanosoma cruzi tyrosyl tRNA synthetase (TcYRS) _High Tyrosine SOP. Note: in the data most compounds retested in dose-response had high values. The conditions noted are these: 30 µM. Type of test: functional.

Test [8] addresses T4, Tyrosyl-tRNA synthetase, putative (Trypanosoma cruzi (strain CL Brener)). Description: Trypanosoma cruzi tyrosyl tRNA synthetase (TcYRS) SOP. Type of test: functional. To be noted: 30 µM.
The target of test [9] is Chromo domain-containing protein 1 (Saccharomyces cerevisiae (strain ATCC 204508 / S288c) (Baker's yeast)) (UniProt P32657). The experiment in a line: ScCHD-1 Enzyme Inhibition Assay. Note: in the data most compounds retested in dose-response had high values. Type of test: functional. To be noted: 30 µM.

For some of these results: Potency and affinity values are given separately.

Sequence of Sialic acid-binding Ig-like lectin 9 (Homo sapiens) (Q9Y336 whole entry): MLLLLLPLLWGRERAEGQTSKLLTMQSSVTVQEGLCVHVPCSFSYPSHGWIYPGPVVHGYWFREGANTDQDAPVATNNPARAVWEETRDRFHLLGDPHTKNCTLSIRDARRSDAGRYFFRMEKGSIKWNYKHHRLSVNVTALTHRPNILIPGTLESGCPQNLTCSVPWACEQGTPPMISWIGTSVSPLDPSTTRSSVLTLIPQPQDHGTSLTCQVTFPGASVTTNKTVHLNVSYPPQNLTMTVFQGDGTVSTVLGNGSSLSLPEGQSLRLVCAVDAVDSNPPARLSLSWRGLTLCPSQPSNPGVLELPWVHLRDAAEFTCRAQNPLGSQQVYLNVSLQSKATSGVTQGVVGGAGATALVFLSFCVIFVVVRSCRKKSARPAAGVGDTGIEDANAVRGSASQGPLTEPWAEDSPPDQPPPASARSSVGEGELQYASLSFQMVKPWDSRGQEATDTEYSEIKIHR
Sequence of Protein translocase subunit SecA (Escherichia coli (strain K12)) (P10408 whole entry): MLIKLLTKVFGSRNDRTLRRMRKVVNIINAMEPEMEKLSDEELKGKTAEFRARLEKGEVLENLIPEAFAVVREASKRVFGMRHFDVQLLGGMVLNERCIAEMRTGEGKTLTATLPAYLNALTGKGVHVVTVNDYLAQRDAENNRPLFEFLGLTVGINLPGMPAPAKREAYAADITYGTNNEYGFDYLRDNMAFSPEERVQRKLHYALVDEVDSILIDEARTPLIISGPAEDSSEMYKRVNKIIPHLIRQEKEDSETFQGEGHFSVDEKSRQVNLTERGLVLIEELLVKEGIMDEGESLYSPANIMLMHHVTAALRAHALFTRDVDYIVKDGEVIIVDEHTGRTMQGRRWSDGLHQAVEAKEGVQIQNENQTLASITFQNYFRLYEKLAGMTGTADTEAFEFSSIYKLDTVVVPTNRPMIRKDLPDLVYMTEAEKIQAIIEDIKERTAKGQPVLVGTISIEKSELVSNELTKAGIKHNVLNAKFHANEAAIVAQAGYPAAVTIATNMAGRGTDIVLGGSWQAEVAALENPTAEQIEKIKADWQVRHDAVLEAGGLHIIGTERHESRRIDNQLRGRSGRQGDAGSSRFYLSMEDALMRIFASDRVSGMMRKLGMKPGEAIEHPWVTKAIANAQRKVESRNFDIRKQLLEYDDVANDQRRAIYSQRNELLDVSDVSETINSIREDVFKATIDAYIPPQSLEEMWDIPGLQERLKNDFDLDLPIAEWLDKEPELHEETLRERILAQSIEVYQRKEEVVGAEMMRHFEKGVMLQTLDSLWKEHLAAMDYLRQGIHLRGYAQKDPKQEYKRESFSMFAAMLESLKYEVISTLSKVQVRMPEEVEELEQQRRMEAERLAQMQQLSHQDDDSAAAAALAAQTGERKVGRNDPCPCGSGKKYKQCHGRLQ
Sequence of Chromo domain-containing protein 1 (Saccharomyces cerevisiae (strain ATCC 204508 / S288c) (Baker's yeast)) (P32657 whole entry, the tested form may be a part): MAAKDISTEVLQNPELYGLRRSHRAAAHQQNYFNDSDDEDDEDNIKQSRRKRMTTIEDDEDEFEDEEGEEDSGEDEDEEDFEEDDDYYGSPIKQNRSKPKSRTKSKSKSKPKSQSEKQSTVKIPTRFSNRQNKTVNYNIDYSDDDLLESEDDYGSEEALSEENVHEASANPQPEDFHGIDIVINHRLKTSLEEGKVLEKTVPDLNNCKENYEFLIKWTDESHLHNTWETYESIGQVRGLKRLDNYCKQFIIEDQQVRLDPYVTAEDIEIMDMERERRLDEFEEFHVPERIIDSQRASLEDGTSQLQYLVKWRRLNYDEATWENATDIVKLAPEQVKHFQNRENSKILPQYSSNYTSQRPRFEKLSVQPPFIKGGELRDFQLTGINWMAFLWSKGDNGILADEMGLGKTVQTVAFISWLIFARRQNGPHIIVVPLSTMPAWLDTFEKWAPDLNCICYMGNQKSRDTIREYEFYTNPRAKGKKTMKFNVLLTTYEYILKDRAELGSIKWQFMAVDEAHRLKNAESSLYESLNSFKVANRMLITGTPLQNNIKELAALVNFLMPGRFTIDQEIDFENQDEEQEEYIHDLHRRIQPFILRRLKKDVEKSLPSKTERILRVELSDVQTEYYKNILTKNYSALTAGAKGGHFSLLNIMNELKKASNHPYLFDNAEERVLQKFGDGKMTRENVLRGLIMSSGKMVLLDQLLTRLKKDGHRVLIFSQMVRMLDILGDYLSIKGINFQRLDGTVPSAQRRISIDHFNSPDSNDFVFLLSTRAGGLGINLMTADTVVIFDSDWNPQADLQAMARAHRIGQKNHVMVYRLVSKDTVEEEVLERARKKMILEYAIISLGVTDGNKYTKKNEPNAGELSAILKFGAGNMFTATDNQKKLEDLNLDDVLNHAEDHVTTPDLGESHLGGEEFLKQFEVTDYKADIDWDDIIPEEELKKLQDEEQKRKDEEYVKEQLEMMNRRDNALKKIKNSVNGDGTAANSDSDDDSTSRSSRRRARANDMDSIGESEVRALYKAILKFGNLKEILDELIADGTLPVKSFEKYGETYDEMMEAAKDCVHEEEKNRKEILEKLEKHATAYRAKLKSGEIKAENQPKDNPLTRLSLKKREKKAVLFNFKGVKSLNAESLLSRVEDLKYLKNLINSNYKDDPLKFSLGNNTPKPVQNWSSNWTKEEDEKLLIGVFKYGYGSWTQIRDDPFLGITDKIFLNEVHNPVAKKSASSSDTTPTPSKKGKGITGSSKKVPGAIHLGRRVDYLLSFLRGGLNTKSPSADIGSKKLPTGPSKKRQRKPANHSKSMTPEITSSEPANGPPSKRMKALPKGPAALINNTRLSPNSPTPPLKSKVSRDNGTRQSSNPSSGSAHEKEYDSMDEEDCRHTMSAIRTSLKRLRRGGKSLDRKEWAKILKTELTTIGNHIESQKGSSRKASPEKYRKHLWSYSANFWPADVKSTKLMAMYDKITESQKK

As for `Cc1nnc(C2Cc3ccccc3CN2Cc2ncc(C(C)(C)C)o2)o1` (stereo not drawn), the Percent Effect in [1] was -1.87%; in [2], 15.6%; in [3], 3.3%; in test [4] it was -12.9%; in the test with Trypanosoma cruzi, -3.82%; in [5], -1.05%. For the same compound, the Percent Effect in [6] was 20.8%; in the test filed under Homo sapiens, 27.9%; in test [7] it was 8.57%; in test [8] it was 11.8%; in test [9] it was -17.8%.
Take `Cc1nnc(N2CCC(CN(C)C(C)C)CC2)c(C#N)c1C`: the Percent Effect in [1] was -4.73%; in test [2], 2.6%; in test [3], -19%; in test [4], -13.1%; in the test with Trypanosoma cruzi, 9.89%; in test [5], -4%. Moreover, the Percent Effect is 3.64% in [6]; 4.7% in the test filed under Homo sapiens; 3.81% in test [7]; 11.8% in test [8]; -23.4% in test [9].
For `Cc1cnn(CCNCc2ccc(OCC(N)=O)cc2)c1`, the Percent Effect was -7.27% in test [1]; 5.33% in test [2]; -3.69% in test [3]; 3.41% in [4]; 3.8% in the test with Trypanosoma cruzi; 5.21% in test [5]. Further, the Percent Effect in test [6] was 4.36%; in the test filed under Homo sapiens, -9.67%; in [7], 3.83%; in [8] it was 8.64%; in test [9] it was -7.44%.
Consider `CNC(=O)c1ccc(C2CN(C(=O)c3cncs3)CCO2)nc1` (stereo not drawn), for which the Percent Effect in [1] is -2.48%; in test [2], 20.3%; in [3] it was 5.67%; in test [4], 6.66%; in the test on Trypanosoma cruzi, 1.19%; in [5] it was -1.62%. In addition, the Percent Effect was 11.1% in test [6]; -10% in the test filed under Homo sapiens; 2.15% in test [7]; 16.9% in test [8]; -16.6% in [9].
Consider `Cc1csc(N2CCN(CC(=O)Nc3nncs3)CC2C)n1` (stereo not drawn), for which the Percent Effect is -3.67% in test [1]; 0% in test [2]; -9.26% in [3]; 8.6% in test [4]; -0.836% in the test on Trypanosoma cruzi; -3.88% in test [5]. Further, the Percent Effect in test [6] is 5.92%; in the test listed under Homo sapiens it was 9.1%; in [7], 3.96%; in test [8], -1.22%; in test [9], 10.3%.
As to `O=C(NCCNc1ncccn1)N1CCN(Cc2cccnc2)CC1`, the Percent Effect in test [1] was -10.3%; in test [2], 13.5%; in test [3], -7.65%; in test [4] it was 22.9%; in the test with Trypanosoma cruzi, 10.5%; in test [5], -16%. Also, the Percent Effect in [6] is 6.13%; in the test listed under Homo sapiens, 2.94%; in test [7], 7.39%; in test [8], 23.5%; in test [9], -14.1%.
In the case of `O=c1cc2c(nn1CN1CCN(c3ccccc3)CC1)CCC2`, the Percent Effect in test [1] was -2.18%; in [2] it was 12%; in test [3], -4.49%; in test [4], 2.85%; in the test on Trypanosoma cruzi it was 0%; in test [5], -1.23%. For the same compound, the Percent Effect in [6] was 15%; in the test filed under Homo sapiens it was 11.5%; in [7], 6.35%; in test [8] it was 15.4%; in test [9], -9.54%.
Turning to `COCC1CN(C(=O)c2cccn2C)Cc2nccn2C1` (stereo not drawn), the Percent Effect in test [1] is -0.683%; in test [2], 10.7%; in test [3] it was 12.7%; in test [4], -7.24%; in the test with Trypanosoma cruzi, -5.32%; in [5], 1.63%. Moreover, the Percent Effect was 13.8% in test [6]; 10.6% in the test listed under Homo sapiens; 2.13% in test [7]; 11.5% in test [8]; -4.6% in test [9].

Values taken from ChEMBL document CHEMBL3988442, “University of Dundee, Small-Polar-MMV Screening Library” (2021).
